Results filed as inconclusive are left out. Active and inactive are the calls of the source. Unless noted, calls come from the whole dose curve; as a rule, active = well fitted curve in the direction sought with a large enough effect in the repeat runs; inconclusive = weak or mixed curves; inactive = no such curve, though single readings can be large; an effect the other way counts as inactive or inconclusive.
Columns and labels:
[1] = target: Retinoic acid receptor RXR-alpha (Homo sapiens) (UniProt P19793); experiment: qHTS assay to identify small molecule agonists of the RXR signaling pathway (AID 1159527; calls by dose curve; note: nearly all actives have a fitted effect of over 35% in size)
Sequence of Retinoic acid receptor RXR-alpha (Homo sapiens) (P19793 whole entry, looked up): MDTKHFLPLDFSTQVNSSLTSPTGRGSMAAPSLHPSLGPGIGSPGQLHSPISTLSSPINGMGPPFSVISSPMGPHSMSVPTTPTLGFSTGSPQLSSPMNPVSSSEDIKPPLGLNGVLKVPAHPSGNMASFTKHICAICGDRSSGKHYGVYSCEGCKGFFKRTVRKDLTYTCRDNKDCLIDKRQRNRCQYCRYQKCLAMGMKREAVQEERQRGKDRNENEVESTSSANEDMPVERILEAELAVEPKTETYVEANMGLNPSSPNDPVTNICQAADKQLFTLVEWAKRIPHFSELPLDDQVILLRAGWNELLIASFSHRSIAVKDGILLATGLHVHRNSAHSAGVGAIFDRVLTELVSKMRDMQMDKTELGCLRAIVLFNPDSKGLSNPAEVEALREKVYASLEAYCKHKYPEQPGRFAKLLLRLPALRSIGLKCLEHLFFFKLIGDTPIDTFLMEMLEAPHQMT
Procedure, shortened: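 Agonist mode; 9-cis retinoic acid positive control. HEK 293T UAS-bla reporter cells, 2% charcoal-stripped FBS, 16 hr compound exposure at 37 C/5% CO2. LiveBLAzer B/G FRET substrate 2 hr RT; ex 405, em 460/530 nm.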

[2] = qHTS assay to identify small molecule agonists of the RXR signaling pathway - cell viability counter screen (AID 1159529); note: series mostly up to about 77 µM; nearly all actives have a fitted effect of over 50% in size
Procedure, shortened: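 Luminescence from CellTiter-Glo (30 min, RT) measured viability in the same wells as the beta-lactamase reporter readout. Cells: GeneBLAzer RXR-alpha HEK 293T, 2% charcoal-stripped FBS. Compound exposure 16 hr, 37 C.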

[3] = qHTS assay to identify small molecule antagonists of the retinoid acid receptor (RAR) signaling pathway - cell viability counter screen (AID 1159551); note: nearly all actives have a fitted effect of over 35% in size
Procedure, shortened: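 Cytotoxicity counter screen: ATP content quantified by CellTiter-Glo luminescence in C3RL4 cells treated 6 hr at 37 C with compound and retinol (1 uM final). Cells plated at 1,000/well and cultured overnight before dosing.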

[4] = qHTS assay to identify small molecule antagonists of the estrogen related receptor (ERR) signaling pathway from Tox21 library - cell viability counter screen (AID 1224834); note: nearly all actives have a fitted effect of over 30% in size
Procedure, shortened: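 CellTiter-Fluor fluorescence, read after 30 min at 37 C, measures viability of ERR cells. Cells plated at 2,000/well and incubated 6 h before pin-tool compound addition, then exposed 17.5 hours at 37 C.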

[5] = target: Luciferin 4-monooxygenase (Photinus pyralis) (UniProt P08659); experiment: qHTS assay to identify small molecule inhibitors of firefly luciferase (AID 1224835); note: nearly all actives have a fitted effect of over 25% in size; note: potency is the fitted concentration of half-maximal effect
Sequence of Luciferin 4-monooxygenase (Photinus pyralis) (P08659 whole entry, looked up): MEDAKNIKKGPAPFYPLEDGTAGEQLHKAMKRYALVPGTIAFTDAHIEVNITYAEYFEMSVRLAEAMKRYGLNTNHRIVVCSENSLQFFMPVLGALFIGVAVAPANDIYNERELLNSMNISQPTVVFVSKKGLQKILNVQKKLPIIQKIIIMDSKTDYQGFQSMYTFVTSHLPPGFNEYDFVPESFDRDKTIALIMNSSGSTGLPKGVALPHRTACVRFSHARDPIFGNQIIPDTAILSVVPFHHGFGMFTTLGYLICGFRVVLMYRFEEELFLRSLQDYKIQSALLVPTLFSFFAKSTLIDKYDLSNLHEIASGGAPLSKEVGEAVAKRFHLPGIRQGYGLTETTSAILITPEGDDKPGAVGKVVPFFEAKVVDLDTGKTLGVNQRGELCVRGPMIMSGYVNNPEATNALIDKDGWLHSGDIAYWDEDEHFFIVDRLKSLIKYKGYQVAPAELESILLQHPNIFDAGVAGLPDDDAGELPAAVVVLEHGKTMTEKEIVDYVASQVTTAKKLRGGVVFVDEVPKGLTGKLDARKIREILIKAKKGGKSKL
Procedure, shortened: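 Biochemical qHTS: compounds run as interplate titrations against purified firefly enzyme, with D-luciferin and ATP each at its KM concentration. Light output recorded by CCD imaging.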

[6] = qHTS assay to identify small molecule agonists of the constitutive androstane receptor (CAR) signaling pathway - cell viability counter screen (AID 1224836); note: series mostly up to about 92 µM; nearly all actives have a fitted effect of over 45% in size
Procedure, shortened: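 Viability read-out: CellTiter-Fluor fluorescence after 23 h compound exposure at 37 C/5% CO2 in double-stable HepG2-CYP2B6-hCAR cells, with PK11195 present at 0.75 uM final; compounds tested in 15-point titration.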

[7] = target: Nuclear receptor subfamily 1 group I member 3 (Homo sapiens) (UniProt Q14994); experiment: qHTS assay to identify small molecule antagonists of the constitutive androstane receptor (CAR) signaling pathway (AID 1224838);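 note: HepG2 cells stably expressing hCAR with CYP2B6 luciferase reporter stimulated by CITCO; nearly all actives have a fitted effect of over 40% in size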
Sequence of Nuclear receptor subfamily 1 group I member 3 (Homo sapiens) (Q14994 whole entry, looked up): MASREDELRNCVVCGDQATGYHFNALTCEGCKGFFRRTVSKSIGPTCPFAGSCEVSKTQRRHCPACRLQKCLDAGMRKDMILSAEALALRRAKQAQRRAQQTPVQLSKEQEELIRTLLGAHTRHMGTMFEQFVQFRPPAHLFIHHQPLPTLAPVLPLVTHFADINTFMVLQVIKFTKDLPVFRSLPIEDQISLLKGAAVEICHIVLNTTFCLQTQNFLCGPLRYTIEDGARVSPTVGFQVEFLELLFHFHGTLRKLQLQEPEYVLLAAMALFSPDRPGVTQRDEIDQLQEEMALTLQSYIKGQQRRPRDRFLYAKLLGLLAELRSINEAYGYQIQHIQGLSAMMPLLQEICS
Procedure, shortened: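 Antagonism measured as luciferase signal (ONE-Glo, 30 min, room temperature) in CAR-stimulated cells: HepG2-CYP2B6-hCAR double-stable line exposed 24 hr at 37 C to compound in a 15-point series plus 50 nM CITCO.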

[8] = target: Nuclear receptor subfamily 1 group I member 3 (Homo sapiens) (UniProt Q14994); experiment: qHTS assay to identify small molecule agonists of the constitutive androstane receptor (CAR) signaling pathway (AID 1224839); note: nearly all actives have a fitted effect of over 15% in size; note: potency is the fitted concentration of half-maximal effect;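 for activation: HepG2 cells stably carrying human CAR and a CYP2B6 luciferase reporter; series mostly up to about 92 µM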
Procedure, shortened: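 Luminescence read-out (ONE-Glo, 30 min, room temperature) from double-stable HepG2-CYP2B6-hCAR cells exposed 24 h to 15-point compound series in presence of 0.75 uM PK11195 final.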

[9] = qHTS assay to identify small molecule antagonists of the estrogen related receptor signaling pathway with the pleiotropic PPARgamma coactivator (PGC) from Tox21 10K library - cell viability counter screen (AID 1224840; active = well fitted cell-killing curve with a large enough effect in the repeat runs, not every such curve was filed as active; note: nearly all actives have a fitted effect of over 40% in size)
Procedure, shortened: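 Counter-screen for cytotoxicity: after 17.5 h compound exposure at 37 C, CellTiter-Fluor reagent added to PGC/ERR cells for 30 min and fluorescence read. Cells were seeded at 2,000 per well 6 h before dosing.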

[10] = qHTS assay to identify small molecule antagonists of the estrogen related receptor signaling pathway with the pleiotropic PPARgamma coactivator (PGC) from Tox21 10K library (AID 1224841; call rule not given here; note: series mostly up to about 92 µM; actives are mostly falling curves and most rising ones were filed inactive; nearly all actives have a fitted effect of over 50% in size)
Procedure, shortened: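 Luminescence (One-Glo, 30 min at room temperature) after 18 h compound treatment at 37 C of PGC/ERR reporter cells plated at 2,000 cells/well and settled 6 h beforehand.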

[11] = qHTS assay to identify small molecule agonists of the estrogen related receptor signaling pathway with the pleiotropic PPARgamma coactivator (PGC) from Tox21 10K library (AID 1224842); note: nearly all actives have a fitted effect of over 15% in size
Procedure, shortened: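 PGC/ERR reporter cell line, 2,000 cells per well, incubated 6 h at 37 C before 23 nL compound in DMSO was added. After 18 h at 37 C, One-Glo luminescence read following 30 min at room temperature.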

[12] = qHTS assay to identify small molecule antagonists of the constitutive androstane receptor (CAR) signaling pathway - cell viability counter screen (AID 1224837); note: series mostly up to about 92 µM; nearly all actives have a fitted effect of over 45% in size
Procedure, shortened: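 Cytotoxicity counter-screen: CellTiter-Fluor fluorescence after 23 h compound exposure (15-point qHTS) in double-stable HepG2-CYP2B6-hCAR cells, with 50 nM CITCO added.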

[13] = qHTS assay to identify small molecule antagonists of the estrogen related receptor (ERR) signaling pathway - cell viability counter screen (AID 1224818);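 note: series mostly up to about 46 µM; viability measured after 17.5 h of compound exposure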
Procedure, shortened: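 Cytotoxicity counter screen: fluorescence from CellTiter-Fluor, added after 17.5 h compound exposure at 37 C and read 30 min later. ERR cell line seeded at 2,000 cells/well, preincubated 6 h before dosing.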

[14] = qHTS assay to identify small molecule antagonists of the estrogen related receptor (ERR) signaling pathway (AID 1224819;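 note: luminescence from an ERR-driven luciferase reporter measured with One-Glo reagent; series mostly up to about 46 µM; nearly all actives have a fitted effect of over 50% in size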)
Procedure, shortened: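 LOPAC library screened for antagonism as reduced One-Glo luminescence in ERR reporter cells (2,000/well). Compounds were added after 6 h pre-incubation and left 18 h at 37C; reading followed a 30 min room-temperature reagent step.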

[15] = qHTS assay to identify small molecule agonists of the estrogen related receptor (ERR) signaling pathway (AID 1224820)
Procedure, shortened: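 Following a 6 h settling period, 2,000 ERR cells per well receive DMSO-dissolved compounds by pin tool and incubate 18 h at 37 C; agonist activity is scored from One-Glo luminescence read 30 min post-addition.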

[16] = system: estrogen-related receptor alpha (ERRalpha) with PGC-1alpha coactivator, human; experiment: qHTS assay to identify small molecule antagonists of the estrogen related receptor signaling pathway with the pleiotropic PPARgamma coactivator (PGC) (AID 1224821; calls by dose curve;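 note: series mostly up to about 46 µM; lower luminescence signal means antagonism of PGC/ERR signalling; nearly all actives have a fitted effect of over 50% in size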)
Procedure, shortened: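 Screening used NTP's PGC/ERR cells, dosed via pin tool with compound in DMSO alongside positive and negative controls. After 18 h at 37 C, One-Glo reagent sat 30 min at room temperature before luminescence detection.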

[17] = qHTS assay to identify small molecule antagonists of the estrogen related receptor signaling pathway with the pleiotropic PPARgamma coactivator (PGC) cell viability counter screen (AID 1224822; note: series mostly up to about 46 µM)
Procedure, shortened: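 Viability counter-screen read by fluorescence intensity after 30 min with CellTiter-Fluor at 37 C; PGC/ERR reporter cells were exposed to compounds for 17.5 h at 37 C following a 6 h preincubation.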

[18] = qHTS assay to identify small molecule agonists of the estrogen related receptor signaling pathway with the pleiotropic PPARgamma coactivator (PGC) (AID 1224823)
Procedure, shortened: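 In this quantitative high-throughput screen, an 18 h, 37 C treatment of PGC/ERR cells with compounds in DMSO preceded a One-Glo luminescence read taken after 30 min at room temperature.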

[19] = qHTS assay to identify small molecule antagonists of the retinoic acid receptor (RAR) signaling pathway (AID 1159552; note: nearly all actives have a fitted effect of over 50% in size)
Procedure, shortened: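 Luminescence from a RARE luciferase reporter in C3RL4 cells served as read-out. Cells received compounds together with 1 uM final retinol and incubated 6 hr at 37 C before detection reagent was added for 30 min at room temperature.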

[20] = qHTS assay to identify small molecule agonists of the retinoic acid receptor (RAR) signaling pathway (AID 1159553)
Procedure, shortened: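 Luminescence was measured 30 min after luciferase reagent addition at room temperature. Before that, C3RL4 reporter cells (1,000 per well, plated overnight) were treated with compound for 6 hr at 37 C and 5% CO2.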
% is set by controls: 0 for no effect and ±100 for the full control effect.

CC(=O)Nc1ccccc1C
inactive: Potency [1] | Potency [2] | Potency [3] | Potency [4] | Potency [5] | Potency [6] | Potency [7] | Potency [8] | Potency [9] | Potency [10] | Potency [11]

CC1(C)O[C@@H]2C[C@H]3[C@@H]4CCC5=CC(=O)C=C[C@]5(C)[C@H]4[C@@H](O)C[C@]3(C)[C@]2(C(=O)CO)O1
inactive: Potency [1] | Potency [2] | Potency [3] | Potency [4] | Potency [5] | Potency [12] | Potency [7] | Potency [8] | Potency [9] | Potency [10]

CCCCCCCC/C=C\CCCCCCCC(=O)OC
inactive: Potency [1] | Potency [2] | Potency [3] | Potency [4] | Potency [5] | Potency [6] | Potency [7] | Potency [8] | Potency [9]

CC1CN(c2cc3c(cc2F)c(=O)c(C(=O)O)cn3-c2ccc(F)cc2F)CCN1 (centres undefined)
inactive: activation [1] -0.207% [at 6.98 µM] | activity change, negative = cytotoxicity [2] -4.54% [at 6.97 µM] | activity change, negative = cytotoxicity [3] 0.772% [at 8.39 µM] | viability change, negative = cytotoxic [4] 4.3% [at 8.39 µM] | viability change, negative = cytotoxic [6] -1.43% [at 8.39 µM] | activity change, negative = cytotoxicity [12] 6.26% [at 8.39 µM] | activity, negative = inhibition [7] 9.29% [at 8.39 µM] | activation [8] -1.5% [at 8.39 µM] | viability change, negative = cytotoxic [9] 0.948% [at 8.39 µM]

N#C[C@@H]1C[C@@H]2C[C@@H]2N1C(=O)[C@@H](N)C12CC3CC(CC(O)(C3)C1)C2
inactive: Potency [1] | Potency [2] | Potency [3] | Potency [4] | Potency [5] | Potency [6] | Potency [12] | Potency [7] | Potency [8] | Potency [9] | Potency [10] | Potency [11]

CC(=O)OCC(=O)[C@@]12OC(C)(C)O[C@@H]1C[C@H]1[C@@H]3C[C@H](F)C4=CC(=O)C=C[C@]4(C)[C@@]3(F)[C@@H](O)C[C@@]12C
inactive: Potency [1] | Potency [2] | Potency [3] | Potency [4] | Potency [5] | Potency [6] | Potency [12] | Potency [7] | Potency [9]

Cc1nc2ccccn2c(=O)c1CCN1CCC(C(=O)c2ccc(F)cc2)CC1
inactive: outcome [13] | Potency [14] | outcome [15] | Potency [16] | outcome [17] | Potency [18]

CNC(=O)N(c1ccccc1)c1ccccc1
inactive: Potency [2] | Potency [3] | Potency [19] | Potency [20] | Potency [4] | Potency [5] | Potency [12] | Potency [7] | Potency [8] | Potency [9] | Potency [10] | Potency [11]

CN(C)C(=O)Nc1ccc(Oc2ccc(Cl)cc2)cc1
inactive: Potency [2] | Potency [3] | Potency [19] | Potency [4] | Potency [6] | Potency [7] | Potency [9] | Potency [11]
active: Potency [5] 63.3 µM | Potency [8] 30.6 µM

NC(=O)N(O)[C@@H]1C=C[C@H](Oc2cccc(Oc3ccc(F)cc3)c2)C1
active: Potency [5] 31.7 µM
inactive: Potency [2] | Potency [3] | Potency [19] | Potency [4] | Potency [12] | Potency [10]

NCC1CCCC(CN)C1 (centres undefined)
inactive: Potency [2] | Potency [3] | Potency [19] | Potency [20] | Potency [4] | Potency [6] | Potency [7] | Potency [9] | Potency [10] | Potency [11]

CC1=CC(O)CC(C)(C)C1 (centres undefined)
inactive: Potency [2] | Potency [3] | Potency [19] | Potency [20] | Potency [4] | Potency [5] | Potency [6] | Potency [12] | Potency [9]

Reference: PubChem BioAssay (Tox21)
